Source: PubChem BioAssay (EPA / NIEHS)
Activity calls are given as the source filed them. Rule for the calls: active = hit-call score of the fitted dose curve at least 0.9, where 1 is the maximum; inactive = score below 0.9.

Read-out: TIMP metallopeptidase inhibitor 1 (TIMP1), TIMP1 (gene 7076)
Assay: BSK_MyoF_TIMP1: BioMAP Diversity Plus: MyoF Assay for TIMP metallopeptidase inhibitor 1 (TIMP1) Biomarker Activity (AID 2284269)
Settings: primary human lung fibroblasts
In short: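 Fibroblasts from human lung are dosed with chemical, cultured 24 h, and assayed for TIMP-1 by ELISA. Increases over the DMSO baseline are scored, with SRB total-protein staining run in parallel for cytotoxicity.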

Q: How did the outcome turn out when `CC1(C)CC(O)CC(C)(C)N1[O]` was run?
A: inactive

Q: Which outcome does the source give for `CCCCCC1=CCCC1=O` here?
A: inactive

Q: For `CCCCCCCCCCCC(C)=O`, which outcome is on record?
A: inactive

Q: With `COC(OC)(C(=O)c1ccccc1)c1ccccc1` as the molecule, how does the outcome read?
A: inactive

Q: `CC=C(C)C=CC=C(C)C` was tested. Which outcome did it give?
A: inactive

Q: How did the outcome turn out when `CCN1CN(CC)CN(CC)C1` was run?
A: inactive

Q: Which outcome does the source give for `C=C(C)C(=O)OCCCCCCCCCCCC` here?
A: inactive

Q: Which outcome does the source give for `CC=C(C)C(C)=O` here?
A: inactive

Q: Which AC50 does the source give for `C=CC(=O)OCCCCCCOC(=O)C=C` here?
A: 29.4 µM (active)

Q: Which AC50 does the source give for `Oc1c(Cl)cc(Cl)c(Cl)c1Cl` here?
A: 33 µM (active)

Q: `O=C1CCCCCCCCCCC1` was tested. Which outcome did it give?
A: inactive

Q: With `COc1ccc(C(=O)/C(Br)=C\C(=O)O)cc1` as the molecule, how does the outcome read?
A: inactive

Q: How did the AC50 turn out when `c1ccc2sc(SSN3CCOCC3)nc2c1` was run?
A: 31.5 µM (active)

Q: With `C=CC(=O)NC(C)(C)C` as the molecule, how does the outcome read?
A: inactive

Q: How did the outcome turn out when `CCOC(=O)/C=C\C(=O)OCC` was run?
A: inactive

Q: For `O=C(Cl)c1c(Cl)c(Cl)c(C(=O)Cl)c(Cl)c1Cl`, which outcome is on record?
A: inactive

Q: With `CC/C=C\CCOC(=O)c1ccccc1O` as the molecule, how does the AC50 read?
A: 35.5 µM (active)

Q: `Cc1c(O)cccc1O` was tested. Which outcome did it give?
A: inactive

Q: Which outcome does the source give for `C=CC(=O)OCCCCCCCC(C)C` here?
A: inactive

Q: Which outcome does the source give for `CC(C)CCCCCOC(=O)CS` here?
A: inactive

Q: How did the outcome turn out when `CCCCCCOC(=O)CCCCC(=O)OCCCCCC` was run?
A: inactive

Q: For `Oc1ccc(/C=C/c2cc(O)cc(O)c2)cc1`, which outcome is on record?
A: inactive

Q: `CCOC(=O)C1=NOC(c2ccccc2)(c2ccccc2)C1` was tested. Which outcome did it give?
A: inactive

Q: With `CC(C)c1cccc(C(C)C)c1N` as the molecule, how does the outcome read?
A: inactive

Q: Which outcome does the source give for `CCOC(=O)C1=NN(c2ccc(Cl)cc2Cl)C(C)(C(=O)OCC)C1` (configuration not stated) here?
A: inactive

Q: Which outcome does the source give for `c1ccc2c(c1)[nH]c1ccccc12` here?
A: inactive

Q: `CCCCCCCO` was tested. Which outcome did it give?
A: inactive
